Data as given in PubChem BioAssay AID489025 (Southern Research Specialized Biocontainment Screening …, 2010).
About 790 (34%) of roughly 2,300 compounds were called active. How the calls were made is not given here. Some of the results follow. Results with a measured potency or affinity are listed apart.

Experiment: THP-1 cell cytotoxicity, dose response, cytotoxicity control for non-replicating M. tuberculosis project (AID 489025)
Conditions: THP-1 cell viability; series mostly up to 40 µM

Structure (SMILES) | outcome
Nc1ccc2c(c1)oc1ccccc12 | inactive
COc1ccc(N2CCN(CC(=O)NC(=O)NC(C)(C)C)CC2)cc1 | inactive
O=C(c1ccc([N+](=O)[O-])cc1[N+](=O)[O-])N1CCc2ccccc21 | inactive
Cc1cc(C)n(C(=O)c2ccc([N+](=O)[O-])cc2[N+](=O)[O-])n1 | inactive
CCC1(O)CC(c2ccccc2)=NN1C(=O)c1ccccc1F (stereo not given) | inactive
CCOC(=O)C(C)(C)n1nnc(-c2ccc([N+](=O)[O-])cc2)n1 | inactive
CCOC(=O)C1CCN(C(=O)COc2cc(C)c(Br)c(C)c2)CC1 | inactive
O=C(COc1ccccc1)Nc1ccc(Cl)cn1 | inactive
FC(F)c1nnc2ccc(Cl)nn12 | inactive
O=Cc1coc2ccc3ccccc3c2c1=O | inactive
COC(=O)COc1cccc(NC(=O)c2cccc(C)c2)c1 | inactive
COc1ccc(-c2noc(CCC(=O)Nc3cccc(C)c3)n2)cc1 | inactive
CCOC(=O)COc1ccc(C(=O)c2ccccc2)c(O)c1 | inactive
CC(C)c1cc(C(=O)N/N=C/C=C/c2ccccc2)n[nH]1 | inactive
COc1ccc(S(=O)(=O)NCc2ccc3c(c2)cc(C)n3C)cc1 | inactive
Cc1nnc(N/N=C/c2cccc(OCc3ccc(Cl)c(Cl)c3)c2)n1N | inactive
O=C(OCc1nc2ccccc2s1)c1ccc(Br)o1 | inactive
CCOC(=O)CCCNC(=O)COC(=O)c1cc(Br)c(Br)s1 | inactive
O=C(N/N=C/C(Br)=C/c1ccccc1)c1cnccn1 | inactive
CCOc1ccc(-c2ccc(C=O)o2)c([N+](=O)[O-])c1 | inactive
C/C(CC(=O)Nc1ccc(N(C)C)cc1)=N\NC(=O)c1ccncc1 | inactive
Cc1cc(Cl)ccc1OC(C)C(=O)Nc1ccc([N+](=O)[O-])cn1 (stereo not given) | inactive
Cc1ccc(C)c(NC(=O)c2cc([N+](=O)[O-])cc([N+](=O)[O-])c2)c1 | inactive
O=C1CC(=O)CC(c2ccccc2)C1 | inactive

Structure (SMILES) | outcome
O=C1CC(N2CCC(c3nc4ccccc4o3)CC2)C(=O)N1 (stereo not given) | inactive
O=[N+]([O-])c1ccc(CN2CCN(c3ccc(F)cc3)CC2)o1 | inactive
O=C(c1cccs1)N1CCN(c2ccc(Cl)cc2)CC1 | inactive
O=[N+]([O-])c1ccc(CN2CCN(c3ccccc3)CC2)o1 | inactive
O=[N+]([O-])c1ccc(N2CCN(Cc3ccc([N+](=O)[O-])o3)CC2)cc1 | inactive
O=C(NNC(=O)c1cccs1)c1ccc(Br)o1 | inactive
COc1cccc(OCC(=O)NNC(=O)c2cccs2)c1 | inactive
CCOC(=O)NC(=O)COC(=O)CCCSc1nc2ccccc2s1 | inactive
O=C(Cc1ccc(F)cc1)Nc1ccc(Cl)cn1 | inactive
Cc1ccc2nc(C)c3c(c2c1)SCC3 | inactive
COc1ccc(OCC(=O)Nc2ccc(N3CCN(C(=O)c4ccco4)CC3)cc2)cc1 | inactive
Nc1scc(-c2ccncc2)c1Cl | inactive
CCOC(=O)COc1ccc2c(c1)C(=O)CC(C)(c1cccnc1)O2 (stereo not given) | inactive
Oc1cc(NCc2cccnc2)ccc1-c1nc2ccccc2o1 | inactive
C/C(O)=C\c1nc2ccccc2oc1=O | inactive
COc1cc(/C=N/Nc2cccc3cccnc23)cc(OC)c1O | inactive
CCc1nnc(N/N=C/c2ccc(N3CCC(C)CC3)c([N+](=O)[O-])c2)n1N | inactive
COc1cc(/C=N/N(C)C)ccc1OC(=O)c1cccs1 | inactive
O=C(COc1ccc2c(c1)CCC2)Nc1ccccn1 | inactive
Cc1cccc2c(CC(=O)O)noc12 | inactive
COc1ccc(/C=C/c2nc3ccccc3c(=O)o2)cc1 | inactive
COc1cc(OC)cc(-c2nc3ccccc3c(=O)o2)c1 | inactive
O=C(C/C=N\OCc1ccc([N+](=O)[O-])cc1)Nc1ccc(Cl)cc1 | inactive
O=C(COC(=O)CC1CCCC1)Nc1ccc(OC(F)F)cc1 | inactive

Structure (SMILES) | outcome
COCCCNC(=O)COC(=O)c1ccc(-c2nc3ccccc3s2)s1 | inactive
CC(C)Cn1c(N)c(C(=O)COC(=O)c2ccc([N+](=O)[O-])o2)c(=O)n(C)c1=O | inactive
CCc1ccc(C(=O)COC(=O)c2ccc(Cl)nc2)cc1 | inactive
Oc1oc(-c2ccco2)nc1C=Nc1cccc(Cl)c1 | inactive
CCCCCn1nnc2c(=O)oc3ccccc3c21 | inactive
CCOc1ccc(OCC(=O)OCc2cc(=O)n3cc(Br)ccc3n2)cc1 | inactive
CCOC(=O)c1nc2sc3c(c2c(=O)[nH]1)CCC(C)C3 (stereo not given) | inactive
COc1cccc(COC(=O)CCNC(=O)c2ccc(Cl)cc2)c1OC | inactive
Nc1nonc1C(=O)NCCN=Cc1cc(Cc2ccccc2)cc(Br)c1O | inactive
COc1ccccc1C(c1nnnn1Cc1ccccc1)N1CCC(C(N)=O)CC1 (stereo not given) | inactive
CCCCNC(=O)N1CCc2ccccc2C1 | inactive
C/C(=N\NC(=O)c1ccc([N+](=O)[O-])c(C)c1)c1ccccc1Cl | inactive
COc1ccc(N=N/C(=C\O)C(=O)c2ccco2)cc1 | inactive
CCOC(=O)c1cc(-c2c(Cl)cccc2Cl)no1 | inactive
O=C(OCCCOC(=O)c1ccc([N+](=O)[O-])o1)c1ccc([N+](=O)[O-])o1 | inactive
Cc1[nH]c2ccccc2c1C(=O)C(C)OC(=O)c1ccc([N+](=O)[O-])o1 (stereo not given) | inactive
Cc1ccc(C(=O)O/N=C(\N)c2cccc([N+](=O)[O-])c2)cc1 | inactive
N=c1oc2ccccc2cc1C(=O)NC1CCCCCC1 | inactive
O=C(Nc1nccs1)c1cc2cc(Cl)ccc2oc1=O | inactive
CCOC(=O)c1cn(Cc2cccc(Cl)c2)nn1 | inactive
O=C(COC(=O)c1cccc(C(F)(F)F)c1)NCc1ccccc1 | inactive
CSc1ccccc1NC(=O)c1cc(C(C)C)on1 | inactive
CCCCNS(=O)(=O)c1ccc(OCC(=O)OC)cc1 | inactive
O=c1oc(/C=C/c2ccc([N+](=O)[O-])s2)nc2ccccc12 | inactive

Structure (SMILES) | outcome
C=C(C)C1Cc2cc3ccc(=O)oc3cc2O1 (stereo not given) | inactive
C/C(=N\NC(=O)c1nn(C)cc1Cl)c1ccncc1 | inactive
CCOc1ccc(-c2cc(CCCC(=O)NCCC(C)C)no2)cc1 | inactive
O=c1c(=Nc2ccccc2O)c(=O)c2ccccc12 | inactive
O=C(O)c1[nH]c(=O)[nH]c(=O)c1F | inactive
CCOC(=O)CN1NC2(CCC(C)CC2)NC1=S (stereo not given) | inactive
CCc1cc(C(c2ccncc2)N2CCN(C)CC2)c(NC(=O)c2ccccc2)s1 (stereo not given) | inactive
CCc1ccc(NC(=O)C(=O)NNC(=O)c2cccc(OC)c2)cc1 | inactive
Cc1ccc(C(=O)Oc2cccc(-n3cnnn3)c2)cc1 | inactive
COC(=O)COc1ccc(-c2ccc(F)cc2)cc1C=O | inactive
COc1ccc(/C=N/NC(=O)C(=O)NCc2cccnc2)cc1OC | inactive
Cc1ccc(CCC(=O)Nc2cc(Cl)ccc2Cl)o1 | inactive
Cc1ccc(OCC(=O)N/N=C/c2ccc([N+](=O)[O-])o2)cc1 | inactive
O=[N+]([O-])c1ccc(/C=N/NS(=O)(=O)c2ccc(Cl)cc2)o1 | inactive
Cc1ccc(CCC(=O)Nc2ccc([N+](=O)[O-])cc2)o1 | inactive
Cc1ncsc1CCOC(=O)c1ccc([N+](=O)[O-])cc1 | inactive
Oc1ccc(Br)cc1-c1ccn[nH]1 | inactive
CCCCNC(=O)COC(=O)c1cc(F)c(F)cc1Cl | inactive
C=Cc1cccc(NC(=O)COc2ccccc2)c1 | inactive
Cc1nn(-c2ccccc2)nc1C(=O)c1c(C)[nH]n(-c2ccccc2)c1=O | inactive
CCC(C)c1ccc(O)c(/C=N/O)c1 (stereo not given) | inactive
O=[N+]([O-])c1cc2oc3c(c2c(C=NCc2ccccc2)c1O)CCCC3 | inactive
Nc1ccc(C(=O)N/N=C\C=C\c2ccc([N+](=O)[O-])cc2)cc1 | inactive
O=C(N/N=C/C=C/c1ccco1)c1ccncc1 | inactive

Structure (SMILES) | outcome
O=C(COC(=O)CCC(=O)c1ccc(F)cc1)Nc1ccc(F)cc1F | inactive
COc1cccc(OC(=O)c2cc3ccccc3oc2=O)c1 | inactive
CCC(=O)N1CCN(c2cc3c(cc2F)c(=O)c(C(=O)O)cn3CC)CC1 | inactive
CC(C)OC(=O)CCCCCN1C(=O)CSC1=S | inactive
O=C(OCC#CCSc1nnc(-c2ccccc2)o1)c1ccco1 | inactive
COC(=O)CCCCCN1C(=O)/C(=C\c2ccncc2)SC1=S | inactive
Cc1ccc(C(=O)c2cncc(Br)c2)cc1 | inactive
CCCCN1C(=O)C2(NNc3ccccc3O2)c2ccccc21 (stereo not given) | inactive
COC(=O)COc1ccc2c(=O)c(Oc3ccccc3)c(C)oc2c1 | inactive
O=C(C/C=N\OCc1ccc([N+](=O)[O-])cc1)Nc1ccc(Br)cc1 | inactive
O=C(NNc1ccc([N+](=O)[O-])cc1)C1CC2CCCC(C1)C2=O (stereo not given) | inactive
O=C(NCC1CCCCC1)c1ccc([N+](=O)[O-])cc1 | inactive
NC(N)=N/N=C/c1cc([N+](=O)[O-])ccc1O | inactive
CCCC(=O)Nc1cccc(-c2nc3ccccc3c(=O)o2)c1 | inactive
C#CCOc1coc(COC(=O)c2ccccc2)cc1=O | inactive
CC1C/C(=N/N2C(=O)CSC2=S)CC(C)(C)C1 (stereo not given) | inactive
CCCCCCC1CC(C)(C(=O)CNc2nncs2)OC1=O (stereo not given) | inactive
CC1=NN(C(=O)c2csc(C)c2C)C(O)(C(F)(F)F)C1 (stereo not given) | inactive
Nc1cccn2c(-c3ccc(Cl)cc3)cnc12 | inactive
Cc1ccc(C(=O)Nc2nccs2)cc1 | inactive
CCN1CCN(C(=O)CN(Cc2ccccc2)S(C)(=O)=O)CC1 | inactive
C/C(=N\NC(=O)c1cc([N+](=O)[O-])cc([N+](=O)[O-])c1)c1ccco1 | inactive
CC(C)c1ccc(C2=C(O)c3ccccc3C(=O)C2=O)cc1 | inactive
N#CC1=C(N)Oc2n[nH]c(-c3cccnc3)c2C1c1ccc([N+](=O)[O-])o1 (stereo not given) | inactive
